Most compounds without a hit are left out; they make up all but 2.8% or so of the library.
WRN inhibitor = inhibitors of human WRN helicase | Potency, µM (titrated, usually from 114 µM), without a hit: at the highest dose activity change, negative = inhibition, most hits filed as inhibitors | AID 651768 | actives 0.46% (n = 360,000) | WRN helicase unwinding, fluorescent forked duplex, kinetic | Q14191; further: potency means the concentration at half of the fitted maximal effect; on the % scale 0 is the no-effect control and ±100 the full control effect; nearly all actives have a fitted effect of over 55% in size
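Primary qHTS, 1536-well format. 20 nM WRN + compound, 15 min RT; start with 100 nM forked fluorophore/quencher duplex, 2 mM ATP (final); kinetic read ex 525/em 598 nm.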
Pol beta inh = inhibitors of human DNA polymerase beta; P06746; actives 1.3% (n = 340,000); Potency, µM (titrated, usually from 114 µM), for the others: at the top dose activity change, negative = inhibition, most hits filed as inhibitors; Pol beta primer extension/strand displacement, fluorescence kinetic; further: potency means the concentration at half of the fitted maximal effect; on the % scale 0 is the no-effect control and ±100 the full control effect
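Preincubation: enzyme (10 nM) with compound, 15 min, RT. Reaction: substrate added to 50 nM final. Reads: 0 and 10 min. Analysis: normalized, Hill fit.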
Pol kappa inh = inhibitors of human DNA polymerase kappa. Q9UBT6. purified Pol kappa, fluorescent DNA synthesis assay, 10 min. Potency, µM (highest dose often 107 µM), for inactives: at the highest dose activity, negative = inhibition, usual class: inhibitors. actives 0.53% (n = 400,000). AID 588579; further: potency means the concentration at half of the fitted maximal effect; on the % scale 0 is the no-effect control and ±100 the full control effect
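Kinetic fluorescence readout at 0 and 10 min followed reaction start with substrate at 50 nM final. Beforehand, enzyme (10 nM Pol kappa) stood 15 min with compound at room temperature; buffer-only wells were negative controls.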
PI5P4K alpha inh = inhibitors of human PI5P4K alpha. P48426. PI5P4Kalpha enzyme, ADP-Glo luminescence, 60 min; stronger effect = lower value. max response, %. actives 1.2% (n = 330,000). AID 652105; active means max response of -50% or lower; inconclusive means between -30% and -50%; inactive means -30% or higher; further: value at the top dose of about 77 µM; on the % scale 0 is the no-effect control and ±100 the full control effect
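Luminescence from ADP-Glo served as readout of PI5P4Kalpha activity in a qHTS format. Reaction: enzyme, substrate, compound, ATP at 5 microM final, 60 min at RT.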
Pol iota inh = blocks human DNA polymerase iota activity. Pol iota fluorescent replication assay, 10 min. Potency, µM (doses to about 115 µM), for the others: at the top dose activity, negative = inhibition, usual class: inhibitors. actives 1% (n = 390,000). Q9UNA4. AID 588590; further: potency means the concentration at half of the fitted maximal effect
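Pol iota at 10 nM preincubated 15 min with compounds at room temperature; reaction started with fluorescent substrate, 50 nM final. Fluorescence read kinetically at 0 and 10 min; buffer-only wells as negative control.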
Pol eta inh-1 = DNA polymerase eta (human) inhibition. actives 1.2% (n = 390,000). AID 588591. Potency, µM (doses to about 114 µM), for inactives: at the top dose activity change, negative = inhibition, most hits filed as inhibitors. Q9Y253. recombinant Pol eta, fluorescent DNA replication assay; further: potency means the concentration at half of the fitted maximal effect; on the % scale 0 is the no-effect control and ±100 the full control effect
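Pol eta at 10 nM preincubated with compounds 15 min at room temperature; reaction started with fluorescent substrate (50 nM final) and read kinetically at 0 and 10 min.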
Pol eta inh-2 = Pol eta (human) inhibition, cherry-pick confirmation; shares compounds with Pol eta inh-1; Pol eta primer extension, TAMRA/BHQ fluorescence, 10 min; Potency, µM, hits mostly inhibitors; actives 64% (n = 2,600); AID 720502; further: potency means the concentration at half of the fitted maximal effect
* hit, by the source's call; ? = inconclusive; / = no result given; [ ] = remark or other dose. Unless noted, the call rests on the fitted dose curve; in most records, active means well fitted curve in the direction sought with a large enough effect; inconclusive means small, poorly fitted or top-dose-only effect, or another doubt; inactive means no such curve, though single readings can be large; an effect the other way counts as inactive or inconclusive.

SMILES	WRN inhibitor	Pol beta inh	Pol kappa inh	PI5P4K alpha inh	Pol iota inh	Pol eta inh-1	Pol eta inh-2
CCCC1=Nc2cc(C(=O)NC3CCCC3)ccc2Sc2ccc(C)cc21	/	0.8%	-36.2%	/	?	?	/
CC(=O)N1CCN(c2csc3ccc(F)cc3c2=O)CC1	/	5.0%	-16.9%[60.1 µM]	/	20.5%	-11.8%	/
COc1cc2ccccc2cc1C(=O)NC(=S)Nc1ccc(C(=O)O)cc1	-12.8%[11.6 µM]	-17.8%	-10.1%	-4.7	-0.5%	50.1µM*	?
COc1cc(/C=C2\SC(=S)N(CC(=O)O)C2=O)ccc1OC(=O)c1ccco1	-21.6%	15.2%	-6.3%	-12.6	218.5%	1.0%	/
Cc1ccc(-n2c(C)cc(/C=N/NC(=O)CC3(C)OCCO3)c2C)c(C)c1	-2.8%	-20.7%	-22.1%	-1.1	?	1.9%	/
COc1cc2ccccc2cc1C(=O)NC(=S)Nc1cccc(C(=O)O)c1	?	28.2µM*	-19.3%	-6.5	?	44.7µM*	?
CC(=C/C(=O)O)/C=C/c1ccco1	-8.3%[11.6 µM]	?	?	-9.3	89.1µM*	?	?
COC(=O)CN1C(=O)CSc2ccc(S(=O)(=O)Nc3cccc(Br)c3)cc21	/	10.6%	-6.7%	/	10.9%	-6.4%	/
O=C(O)c1ccc(S(=O)(=O)N[C@H](Cc2ccc(O)cc2)C(=O)O)cc1	/	/	/	/	/	/	33.8*
Fc1cccc(-c2nc(-c3ccncc3)no2)c1	/	-14.3%	-14.0%[60.1 µM]	/	9.9%	-3.9%	/
CSC1=C(C#N)C2(CCCC2)C(C#N)=C(N)N1	/	7.8%	/	/	/	/	/
Cc1cccc(OCC(=O)Nc2ccc(-c3nc4cc(C)ccc4o3)c(O)c2)c1	/	-18.1%	-14.2%	/	?	-6.5%	/
COCCCNC(=O)c1ccc(C2SCC(=O)N2Cc2ccco2)cc1 (centres undefined)	0.5%	9.6%	-6.4%	0.0	38.0%	-10.8%	/
COc1ccc(CC(=O)OCC(=O)NCc2ccco2)cc1	-1.3%	/	-8.9%	7.7	?	7.9%	/
O=c1c2ccccc2nc2ccc(NCc3ccco3)nn12	?	?	-36.6%	-26.3	?	?	?
Cc1cc(SCC(=O)N/N=C/c2ccc(O)c(O)c2)nc2ccccc12	79.4µM*	8.91µM*	?	?	50.1µM*	20µM*	37.9*
C=C1C(=O)OC2C1CCC(C)C1C=CC(=O)C12C (centres undefined)	-18.8%	/	-38.6%	-8.2	44.7µM*	14.1µM*	?
NC1=CC(=O)C(=O)c2ccccc21	-23.6%	/	-10.3%	-15.3	?	?	/
Cc1ccc(-c2cn3c(n2)sc2cc(C(=O)NC(C)C45CC6CC(CC(C6)C4)C5)ccc23)cc1 (centres undefined)	/	2.1%	-10.7%	/	9.4%	-13.2%	/
Cc1ccc(NC(=O)CSc2nc(=O)n(CCN3CCOCC3)c3c2CCC3)cc1Cl	/	-8.6%	-4.3%[60.1 µM]	/	17.3%	-1.7%	/
N#CC1=C(N)Oc2n[nH]c(-c3ccccc3)c2C1c1cccnc1 (centres undefined)	-8.7%	-16.6%	-1.9%	?	?	7.8%	/
CCN(CC(=O)Nc1ccccc1C(F)(F)F)C(=O)CCc1nc2sc3c(c2c(=O)[nH]1)CCCC3	-2.7%[11.6 µM]	/	?	?	28.2µM*	15.8µM*	?
Cc1nn(CC(=O)NC(C)c2ccccc2)c(=O)c2cc3occc3n12 (centres undefined)	/	48.2%	0.0%	/	4.1%	3.2%	/
CCCn1c2ccccc2c2cnn(CC(=O)N(C)c3ccc(F)cc3)c(=O)c21	/	-1.4%	1.8%	/	16.1%	-1.2%	/
O=C(O)c1ccc(N/N=C/C2=C(N3CCOCC3)C(=C\c3ccccc3)/CC2)cc1	?	?	31.6µM*	-3.5	?	50.1µM*	?
CSCC[C@H](NS(=O)(=O)c1ccc(C(C)=O)cc1)c1nnc2ccccn12	?	79.4µM*	-19.1%	?	-21.1%	14.1µM*	67.5*

Screening results from PubChem.
